TrxR1 substrate: rat thioredoxin reductase 1 substrate activity | O89049 | purified TrxR1 substrate turnover, NADPH consumption readout | Potency, µM (highest dose often 114 µM), for the others: at the top dose activity change, negative = substrate turnover | 390,000 compounds, 0.01% hits; also: nearly all actives have a fitted effect of over 50% in size
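Rat TrxR1, dispensed at 90 nM, was prereduced with 400 uM NADPH (final) for 5 min at ~22 deg C, then incubated with compound 15 min before 400 uM selenite. A first-read NADPH fluorescence drop versus no-compound background flagged substrates.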
KAT2A inh: GCN5L2 (KAT2A) acetyltransferase inhibition; GCN5L2 HAT assay, ThioGlo1 CoA-SH fluorescence; AID 504327; 390,000 compounds, 0.21% hits; Potency, µM (doses to about 58.9 µM), for the others: top-dose activity change, negative = inhibition, most hits filed as inhibitors
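Enzyme at 20nM final was mixed with library compounds for 15 min at room temperature. Peptide H3(1-25) at 75uM, acetyl-CoA at 70uM and ThioGlo1 at 50uM were then added. Plates were read immediately and after 20 min (Ex340nm/Em540nm).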
VDR inhibitor: vitamin D3 receptor (human) inhibition | P11473 | VDR-SRC2-3 peptide fluorescence polarization, 2 h | Potency, µM, inactives show max response, negative = inhibition, most hits filed as inhibitors | 400,000 compounds, 0.93% hits
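Inhibition of the VDR/SRC2-3 peptide interaction is quantified by fluorescence polarization. Compounds (23 nl, pintool) incubate with the reagents for 2 hours at ambient room temperature.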
rTrxR1 inhibitor: blocks rat thioredoxin reductase 1; recombinant rTrxR1, NADPH fluorescence consumption, selenite substrate; Potency, µM (titrated, usually from 114 µM), inactives show at the highest dose activity change, negative = inhibition, usual class: inhibitors; 390,000 compounds, 1% hits; AID 588453; also: nearly all actives have a fitted effect of over 65% in size
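Rat TrxR1 (90 nM in the dispensed reagent) was pre-reduced with 400 uM NADPH for 5 min at room temperature, then incubated with compound for 15 min. After 400 uM selenite was added, NADPH fluorescence (Ex 340/Em 450 nm) was followed for 8 min.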
GLS inh: blocks human kidney-isoform glutaminase activity | 410,000 compounds, 0.21% hits | Potency, µM (highest dose often 45.5 µM), for inactives: at the highest dose activity change, negative = inhibition, actives largely listed as inhibitors | O94925 | GLS enzymatic activity, qHTS titration
Target sequence (O94925 whole entry, looked up, canonical isoform): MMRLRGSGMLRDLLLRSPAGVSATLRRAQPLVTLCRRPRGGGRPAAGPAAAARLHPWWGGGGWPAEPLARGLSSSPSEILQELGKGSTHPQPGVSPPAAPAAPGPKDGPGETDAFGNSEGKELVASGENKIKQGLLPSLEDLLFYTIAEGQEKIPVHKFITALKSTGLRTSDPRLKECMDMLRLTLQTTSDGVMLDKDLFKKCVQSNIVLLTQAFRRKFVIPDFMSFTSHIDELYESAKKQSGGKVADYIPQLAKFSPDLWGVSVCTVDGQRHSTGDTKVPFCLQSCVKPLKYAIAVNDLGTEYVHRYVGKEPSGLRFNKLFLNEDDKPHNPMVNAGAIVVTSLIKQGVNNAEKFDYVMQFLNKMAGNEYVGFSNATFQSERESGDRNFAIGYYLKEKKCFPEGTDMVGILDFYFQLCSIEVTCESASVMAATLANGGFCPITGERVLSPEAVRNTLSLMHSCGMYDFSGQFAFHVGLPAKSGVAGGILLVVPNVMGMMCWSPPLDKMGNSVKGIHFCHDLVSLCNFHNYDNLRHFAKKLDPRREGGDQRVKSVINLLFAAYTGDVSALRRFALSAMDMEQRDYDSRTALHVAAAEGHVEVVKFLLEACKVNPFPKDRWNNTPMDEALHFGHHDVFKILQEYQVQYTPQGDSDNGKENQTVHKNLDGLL
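hKGA in 45 mM KH2PO4 pH 8.2, 0.02% Tween-20 with pin-transferred compounds; 1 mM L-glutamine (stock) plus glutamate oxidase/HRP/Amplex Red coupling added. Fluorescence read initially and after 30 min at RT.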
Sfp inh: inhibitors of Bacillus subtilis Sfp phosphopantetheinyl transferase; Biochemical Sfp PPTase activity, qHTS; Potency, µM, for inactives: largest response in the series, negative = inhibition, actives largely listed as inhibitors; 310,000 compounds, 3.5% hits;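 also: the enzyme is Sfp with the accession as filed and its product quenches rhodamine fluorescence; 0% = enzyme reaction without inhibitor and -100% = no enzyme wells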
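With Hepes-Na pH 7.6 buffer containing 10 mM MgCl2, Sfp (15 nM) modified BHQ-2-YbbR (12.5 uM) using rhodamine-CoA (5 uM). Two reads 30 minutes apart at 525/598 nm yielded each well's rate.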
An asterisk follows results filed as active; ? = inconclusive; . = no result shown; ! = not confirmed by another sample; [ ] = dose if it differs, or a comment. Compounds with a hit are over-represented: about 3.8% of the library has one in this group of screens. Calls follow the shape of the dose curve; as a rule, active = well fitted curve in the direction sought with a large enough effect; inconclusive = small, poorly fitted or top-dose-only effect, or another doubt; inactive = no such curve, though single readings can be large; an effect the other way counts as inactive or inconclusive. Unless noted, % is scaled to controls: 0 for no effect and ±100 for the full control effect; potency is read from the fitted curve at half-maximal effect.

SMILES	TrxR1 substrate	KAT2A inh	VDR inhibitor	rTrxR1 inhibitor	GLS inh	Sfp inh
CCOc1ccc(CCNC(=O)c2nc(-c3cccc(F)c3)n3c2CCCCC3)cc1OCC	-2.1%	-13.6%	-4.2%	-4.9%	3.5%	.
O=C(NCCC1CCCCN1S(=O)(=O)c1ccc(F)cc1)C(=O)Nc1ccccc1F (stereo not drawn)	1.5%[57.1 µM]	-7.2%	4.6%	6.2%[57.1 µM]	4.0%	.
COCCCn1c(SC(C)C(=O)NC2CC2)nc2ccccc2c1=O (stereo not drawn)	-5.9%[57.1 µM]	-7.3%	24.6%	-8.9%[57.1 µM]	0.0%	.
Oc1ccc(NCc2ccccc2OCc2ccccc2F)cc1	-2.1%	-8.0%	39.8µM*	?	12.2%	?
COc1ccc(C(=O)Nc2cc(C)on2)c(OC)c1	-1.3%	0.3%	-2.2%	21.1%	0.5%	15.5%
CC(C)[C@H](NS(=O)(=O)c1ccc2c(c1)OCCO2)C(=O)OCC(=O)Nc1ccccc1Cl	-6.7%	-0.7%	1.6%	-4.1%	-0.2%	13.1%
CC1OC(CC(=O)O)CC2=C1C(=O)c1c(O)cccc1C2=O (stereo not drawn)	-94.3%[57.1 µM]	.	10µM*	-112.1%[57.1 µM]	?	.
Cc1nn(Cc2cccc(C(=O)Nc3ccn(Cc4ccccc4F)n3)c2)c(C)c1[N+](=O)[O-]	0.5%	-9.8%	8.3%	9.2%	0.8%	22.4µM*
c1ccc2[nH]c(-c3ccnc4ccccc34)nc2c1	54.5%[57.1 µM]	-0.8%	1.3%	7.7%[57.1 µM]	-8.8%	79.4µM*!
CC(C)c1ccc(C2CC(=O)N3CN(C)CSC3=C2C#N)cc1 (stereo not drawn)	-6.5%[57.1 µM]	-9.1%	?	-5.8%[57.1 µM]	?	4.47µM*
COc1cc(CNCCO)cc(Cl)c1OCc1ccc(Cl)cc1Cl	-1.7%[57.1 µM]	-3.0%	14.9%	8.6%[57.1 µM]	-8.0%	20µM*
Nc1nc(-c2ccco2)nn1C(=O)CCc1ccccc1	-3.4%	0.7%	-11.1%	-5.8%[57.1 µM]	15.8%	11.1%
CCN1/C(=N\N)c2cccc3cccc1c23	3.3%	-1.6%	-24.3%	-17.0%	4.4%	35.5µM*
O=C1c2ccccc2C(c2nnnn2C2CCCCC2)N1CCc1ccc(O)cc1 (stereo not drawn)	.	.	.	.	4.5%	.
Oc1cc2ccccc2cc1-c1n[nH]c(=S)n1Cc1ccco1	1.3%	3.1%	-15.8%	?	2.2%	22.4µM*
CC(=O)NC1CCCN(O)C(=O)/C=C(\C)CCOC(=O)C(NC(C)=O)CCCN(O)C(=O)/C=C(\C)CCOC(=O)C(NC(C)=O)CCCN(O)C(=O)/C=C(\C)CCOC1=O (stereo not drawn)	2.7%	2.6%	-8.7%	-7.5%	17.1%	56.2µM*
O=C(OCC1OC(OC(=O)c2cc(O)c(O)c(OC(=O)c3cc(O)c(O)c(O)c3)c2)[C@@H](OC(=O)c2cc(O)c(O)c(OC(=O)c3cc(O)c(O)c(O)c3)c2)C(OC(=O)c2cc(O)c(O)c(OC(=O)c3cc(O)c(O)c(O)c3)c2)C1OC(=O)c1cc(O)c(O)c(OC(=O)c2cc(O)c(O)c(O)c2)c1)c1cc(O)c(O)c(OC(=O)c2cc(O)c(O)c(O)c2)c1 (stereo partly drawn)	.	3.55µM*	12.6µM*	.	27.9%	11.2µM*
C/C(=N\OC(=O)c1c(-c2ccccc2Cl)noc1C)c1ccncc1	5.1%[57.1 µM]	2.6%	-9.6%	21.0%[57.1 µM]	1.0%	5.01µM*
CSC1=NSC2=NC(=O)/C(=C/c3coc4ccc(O)cc4c3=O)C(=N)N12	17.2%	-11.1%	?	-34.8%	-24.4%	-24.9%
CCC(C)NCCOCCOc1ccc(Cl)cc1Br (stereo not drawn)	10.8%[57.1 µM]	-0.9%	-15.5%	19.8%[57.1 µM]	-0.4%	50.1µM*
O=C(NC(Cc1ccccc1)C(=O)O)/C(=C/c1ccco1)NC(=O)c1cccc(Br)c1 (stereo not drawn)	-4.0%	-5.8%	-6.4%	?	17.8µM*	?
C/C(Cl)=C/Cn1c(SCC(C)C)nc2c1c(=O)[nH]c(=O)n2C	6.5%[57.1 µM]	?	7.1%	17.5%[57.1 µM]	?	-15.3%
CC(C)c1ccccc1OCCCN1CCCC1	-3.5%	2.6%	-9.4%	4.3%	-2.9%	-3.2%
Cc1cccc(-n2c(C)c(-c3ccccc3)[nH]c2=S)c1	7.6%[57.1 µM]	-6.3%	?	-27.5%	?	3.55µM*
O=C(NC(=S)Nc1ccc(S(=O)(=O)N2CCCC2)cc1)C1CC1	-5.8%	-5.9%	0.5%	-24.6%	5.9%	-19.2%
Cc1cc(C)cc(NC(=O)Oc2ccccc2N2CCCCC2)c1	4.3%[57.1 µM]	0.5%	-5.3%	11.8%[57.1 µM]	10µM*	3.6%

Screens from PubChem BioAssay.
